The values below come from PubChem BioAssay (Tox21).

“And” between values parts separate entries of the source, which are not always exact repeats. Identical values can stand only once. Records with an inconclusive call do not appear. The source made the active and inactive calls. Unless noted, calls follow the shape of the dose curve; as a rule, active = well fitted curve in the direction sought with a large enough effect in the repeat runs; inconclusive = weak or mixed curves; inactive = no such curve, though single readings can be large; an effect the other way counts as inactive or inconclusive.

Assay [1] in a line: qHTS assay to identify small molecule antagonists of the estrogen related receptor (ERR) signaling pathway from Tox21 library - cell viability counter screen (AID 1224834). Also: nearly all actives have a fitted effect of over 30% in size. Put shortly:
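ERR reporter cells, 2,000 per well, rested 6 h, then exposed to compound in DMSO for 17.5 hours at 37 C. Viability read as fluorescence after 30 min with CellTiter-Fluor.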
On the technique in general: In qHTS, concentration-response curves come from the screen itself.

For assay [2], the target named is Luciferin 4-monooxygenase (Photinus pyralis) (UniProt P08659). Put plainly: qHTS assay to identify small molecule inhibitors of firefly luciferase (AID 1224835). Also: nearly all actives have a fitted effect of over 25% in size. Also: potency is read from the fitted curve at half-maximal effect. Put shortly:
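Inhibition of purified Photinus luciferase is measured by luminescence. Substrate levels (D-luciferin, ATP) sit at their KM values. Each compound is tested in a concentration series.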

A short description of assay [3]: qHTS assay to identify small molecule agonists of the constitutive androstane receptor (CAR) signaling pathway - cell viability counter screen (AID 1224836). Also: series mostly up to about 92 µM; nearly all actives have a fitted effect of over 45% in size. Put shortly: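 HepG2 cells stably carrying hCAR and a CYP2B6-2.2kb reporter; 15-concentration compounds plus PK11195 (final 0.75 uM), 23 hr at 37 C/5% CO2. Viability read by CellTiter-Fluor fluorescence.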
Assay [4] can be described thus: qHTS assay to identify small molecule antagonists of the constitutive androstane receptor (CAR) signaling pathway - cell viability counter screen (AID 1224837). Also: series mostly up to about 92 µM; nearly all actives have a fitted effect of over 45% in size. The essentials:
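HepG2 cells stably carrying hCAR and CYP2B6-2.2kb reporter, stimulated with 50 nM CITCO and compounds at 15 concentrations for 23 h at 37 C. Viability measured by CellTiter-Fluor fluorescence.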

In assay [5] the target is Nuclear receptor subfamily 1 group I member 3 (Homo sapiens) (UniProt Q14994). Nature of the assay: qHTS assay to identify small molecule antagonists of the constitutive androstane receptor (CAR) signaling pathway (AID 1224838). Also: nearly all actives have a fitted effect of over 40% in size. The essentials:
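HepG2 cells stably carrying hCAR and a CYP2B6-2.2kb luciferase reporter, seeded 4 hrs before compound (15 concentrations). Stimulated with 50 nM CITCO for 24 hr at 37 C. ONE-Glo luminescence read after 30 min at room temperature.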

Assay [6] has the same target. Put plainly: qHTS assay to identify small molecule agonists of the constitutive androstane receptor (CAR) signaling pathway (AID 1224839). Also: nearly all actives have a fitted effect of over 15% in size. Also: potency is read from the fitted curve at half-maximal effect. Put shortly: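 HepG2 cells stably co-transfected with hCAR and a CYP2B6-2.2kb luciferase reporter; compounds at 15 concentrations with 0.75 uM PK11195 present. After 24 hr at 37 C, luciferase read by ONE-Glo luminescence.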
A short description of assay [7]: qHTS assay to identify small molecule antagonists of the estrogen related receptor signaling pathway with the pleiotropic PPARgamma coactivator (PGC) from Tox21 10K library - cell viability counter screen (AID 1224840; active = well fitted cell-killing curve with a large enough effect in the repeat runs, not every such curve was filed as active; also: nearly all actives have a fitted effect of over 40% in size). Put shortly:
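PGC/ERR cells (2,000/well) plated 6 h, then compound-treated for 17.5 h at 37 C. Viability measured by CellTiter-Fluor fluorescence after 30 min at 37 C, multiplexed with the pathway assay.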

For assay [8], the target named is Thyrotropin receptor (Homo sapiens) (UniProt P16473). Nature of the assay: qHTS assay to identify small molecule agonists of the thyroid stimulating hormone receptor (TSHR) signaling pathway (AID 1224843; calls by dose curve; also: nearly all actives have a fitted effect of over 45% in size). Put shortly: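 Screening of the Tox21 10K collection used HEK293 cells engineered with TSHR at 800 cells per well. After a 30-min room-temperature compound exposure, HTRF cAMP reagents were added and fluorescence recorded 1 h later.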

Assay [9] is described as follows: qHTS assay to identify small molecule antagonists of the estrogen related receptor signaling pathway with the pleiotropic PPARgamma coactivator (PGC) from Tox21 10K library (AID 1224841; call rule not given here; also: series mostly up to about 92 µM; actives are mostly falling curves and most rising ones were filed inactive; nearly all actives have a fitted effect of over 50% in size). Put shortly: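 PGC/ERR cell line, 2,000 cells/well, pre-incubated 6 hours at 37 C, then exposed to compounds for 18 hours at 37 C; luciferase read with One-Glo luminescence after 30 min at room temperature.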

Assay [10] can be described thus: qHTS assay to identify small molecule agonists of the estrogen related receptor signaling pathway with the pleiotropic PPARgamma coactivator (PGC) from Tox21 10K library (AID 1224842). Also: nearly all actives have a fitted effect of over 15% in size. Put shortly:
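Luminescence from One-Glo (30 min, room temperature) measured after PGC/ERR cells had 18 h at 37 C with pinned compound (23 nL in DMSO). Cells had been seeded at 2,000 per well and pre-incubated 6 h.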

Chain of Nuclear receptor subfamily 1 group I member 3 (Homo sapiens) (Q14994 whole entry, looked up): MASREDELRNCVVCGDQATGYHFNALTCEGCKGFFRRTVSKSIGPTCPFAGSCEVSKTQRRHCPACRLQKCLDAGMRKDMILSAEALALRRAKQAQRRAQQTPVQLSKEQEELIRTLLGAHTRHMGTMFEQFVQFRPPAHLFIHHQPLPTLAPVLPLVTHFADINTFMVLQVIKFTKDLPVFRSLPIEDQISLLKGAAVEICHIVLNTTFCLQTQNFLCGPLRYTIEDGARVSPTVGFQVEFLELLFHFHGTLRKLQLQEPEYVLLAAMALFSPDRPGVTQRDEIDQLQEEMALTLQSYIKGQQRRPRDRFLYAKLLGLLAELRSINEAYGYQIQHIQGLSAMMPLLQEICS
Chain of Thyrotropin receptor (Homo sapiens) (P16473 whole entry, looked up): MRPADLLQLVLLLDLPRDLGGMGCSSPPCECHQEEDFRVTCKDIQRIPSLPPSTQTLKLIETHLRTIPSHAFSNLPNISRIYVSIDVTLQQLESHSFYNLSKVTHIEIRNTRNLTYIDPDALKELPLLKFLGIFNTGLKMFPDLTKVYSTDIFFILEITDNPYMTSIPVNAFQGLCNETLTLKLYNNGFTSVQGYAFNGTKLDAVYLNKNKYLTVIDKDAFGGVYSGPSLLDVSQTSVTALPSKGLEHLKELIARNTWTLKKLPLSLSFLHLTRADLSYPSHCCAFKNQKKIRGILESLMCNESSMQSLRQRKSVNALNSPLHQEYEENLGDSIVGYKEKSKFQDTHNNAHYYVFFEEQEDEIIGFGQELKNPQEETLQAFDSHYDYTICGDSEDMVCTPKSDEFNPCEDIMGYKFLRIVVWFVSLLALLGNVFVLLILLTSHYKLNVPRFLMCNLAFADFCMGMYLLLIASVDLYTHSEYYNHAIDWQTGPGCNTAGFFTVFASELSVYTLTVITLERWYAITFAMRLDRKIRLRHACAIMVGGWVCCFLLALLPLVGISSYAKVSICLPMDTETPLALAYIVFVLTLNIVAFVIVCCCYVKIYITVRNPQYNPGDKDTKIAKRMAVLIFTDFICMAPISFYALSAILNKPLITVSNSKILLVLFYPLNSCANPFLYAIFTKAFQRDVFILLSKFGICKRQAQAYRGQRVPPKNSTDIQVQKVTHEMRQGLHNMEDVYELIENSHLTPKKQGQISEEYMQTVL
Chain of Luciferin 4-monooxygenase (Photinus pyralis) (P08659 whole entry, looked up): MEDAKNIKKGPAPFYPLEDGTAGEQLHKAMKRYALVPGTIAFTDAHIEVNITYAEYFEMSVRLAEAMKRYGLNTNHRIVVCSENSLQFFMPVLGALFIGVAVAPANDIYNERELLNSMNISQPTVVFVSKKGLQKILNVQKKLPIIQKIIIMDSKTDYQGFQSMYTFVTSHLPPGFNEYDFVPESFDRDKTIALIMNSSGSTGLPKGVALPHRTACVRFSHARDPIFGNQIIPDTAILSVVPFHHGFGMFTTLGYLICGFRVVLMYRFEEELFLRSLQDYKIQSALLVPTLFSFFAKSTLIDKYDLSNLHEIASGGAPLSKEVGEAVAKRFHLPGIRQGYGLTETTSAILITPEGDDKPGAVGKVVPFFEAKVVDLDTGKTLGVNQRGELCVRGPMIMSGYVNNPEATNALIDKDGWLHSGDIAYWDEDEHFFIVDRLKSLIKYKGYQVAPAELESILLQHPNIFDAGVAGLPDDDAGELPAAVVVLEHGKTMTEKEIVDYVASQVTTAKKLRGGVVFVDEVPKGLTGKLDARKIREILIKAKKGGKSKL

As to `CCOc1cccc(C2(N3CCN(c4ccccc4)CC3)CCC(C)CC2)c1` (centres undefined), the Potency result in assay [1], in [2], in [3], in assay [4], in assay [5] and in assay [6] was “inactive” throughout. The Potency entry in assay [7] and in assay [8] was “inactive” in each case.

On to `CCCC(C)(COC(N)=O)COC(=O)NC(C)C` (centres undefined), for which the Potency result in assay [1], in [2], in [3], in [4], in assay [5] and in [6] was “inactive” in each case. The Potency result in [7], in assay [9], in assay [10] and in assay [8] was “inactive” each time.

Take `CCc1cnc(C2=NC(C)(C(C)C)C(=O)N2)c(C(=O)O)c1` (centres undefined): the Potency entry in [1], in assay [2], in [3], in [4], in assay [5] and in [6] was “inactive” in each case. Also, the Potency entry in assay [7] and in assay [8] was “inactive” in each case.

Turning to `CC(Cl)C(=O)O` (centres undefined), the Potency entry in [1], in assay [2], in assay [3], in [4], in [5] and in assay [6] was “inactive” in each case. The Potency entry in assay [7] and in assay [8] was “inactive” throughout.

Take `O=C(O)C(Cl)(Cl)Br`: the Potency result in assay [1], in assay [2], in assay [3], in [4], in assay [5] and in assay [6] was “inactive” each time. Moreover, the Potency result in assay [7] and in [8] was “inactive” throughout.

As for `CC(Oc1cc(Cl)c(Cl)cc1Cl)C(=O)O` (centres undefined), the Potency entry in assay [1], in assay [2], in assay [3], in assay [4], in assay [5] and in [6] was “inactive” each time. Moreover, the Potency result in assay [7] and in assay [8] was “inactive” each time.

Take `CCOP(=S)(OCC)SCSc1cc(Cl)ccc1Cl`: the Potency entry in assay [1], in assay [2], in assay [3], in assay [4], in assay [5] and in assay [6] was “inactive” throughout. For the same molecule, the Potency entry in assay [7] and in assay [8] was “inactive” each time.

As to `COCc1cnc(C2=NC(C)(C(C)C)C(=O)N2)c(C(=O)O)c1` (centres undefined), the Potency result in assay [1], in assay [2], in assay [3], in assay [4], in assay [5] and in assay [6] was “inactive” in each case. Moreover, the Potency result in [7] and in assay [8] was “inactive” throughout.

In the case of `O=C(O)C(F)(F)C(F)(F)C(F)(F)C(F)(F)C(F)(F)F`, the Potency result in assay [1], in [2], in assay [3], in assay [4], in assay [5] and in [6] was “inactive” throughout. In addition, the Potency result in assay [7] and in assay [8] was “inactive” each time.

In the case of `CCCCC#N`, the Potency entry in assay [1], in assay [2], in [3], in assay [4], in assay [5] and in assay [6] was “inactive” throughout. For the same molecule, the Potency entry in [7] and in [8] was “inactive” throughout.

Regarding `CC(Oc1cccc(Cl)c1)C(=O)O` (centres undefined), the Potency entry in assay [1], in assay [2], in [3], in [4], in [5] and in assay [6] was “inactive” throughout. Further, the Potency entry in assay [7] and in assay [8] was “inactive” each time.

For `CC(C)(c1ccccc1)c1cc(-n2nc3ccccc3n2)c(O)c(C(C)(C)c2ccccc2)c1`, the Potency result in assay [1], in [2], in assay [3], in assay [4], in assay [5] and in [6] was “inactive” throughout. Besides, the Potency result in [7] and in assay [8] was “inactive” each time.

With `C[C@H]1O[C@H](OC2[C@@H](O)[C@@H](O)C(O)[C@H](O)[C@H]2O)[C@@H](N)C[C@@H]1N=C(N)C(=O)O` (some centres undefined), the Potency entry in assay [1], in assay [2], in [3], in assay [4], in [5] and in assay [6] was “inactive” in each case. In addition, the Potency entry in assay [7] and in [8] was “inactive” in each case.

Consider `FC(F)OC(F)(F)C(F)Cl` (centres undefined), for which the Potency result in [1], in assay [2], in assay [3], in [4], in assay [5] and in assay [6] was “inactive” each time. For the same molecule, the Potency entry in assay [7] and in assay [8] was “inactive” each time.

In the case of `NC(=O)CF`, the Potency result in assay [1], in assay [2], in assay [3], in assay [4], in assay [5] and in assay [6] was “inactive” throughout. Further, the Potency entry in [7] and in assay [8] was “inactive” throughout.

For the molecule `O=C(Cc1ccccc1)c1ccccc1`, the Potency entry in [1], in [3], in [4], in assay [5], in assay [7] and in assay [8] was “inactive” in each case. Besides, the Potency in [2] is 71 µM (active); in assay [6], 54.5 µM (active).

Turning to `Nc1cccc2ccccc12`, the Potency entry in assay [1], in assay [2], in [3], in assay [4], in assay [5] and in assay [7] was “inactive” in each case. For the same molecule, the Potency entry in [8] is “inactive”. For the same molecule, the Potency in assay [6] is 30.8 µM (active) and 61.1 µM (active).

Consider `CCOC(=O)c1cncn1C(C)c1ccccc1` (centres undefined), for which the Potency entry in assay [1], in [2], in assay [3], in [4], in assay [5] and in [7] was “inactive” throughout. For the same molecule, the Potency entry in assay [9], in assay [10] and in [8] was “inactive” throughout.

`CCC(C)(C)O`: the Potency entry in assay [1], in assay [2], in assay [3], in assay [4], in [5] and in assay [6] was “inactive” each time. Further, the Potency entry in assay [7] and in [8] was “inactive” throughout.

On to `CCc1ccccc1N`, for which the Potency result in assay [1], in assay [2], in assay [3], in assay [4], in assay [5] and in assay [6] was “inactive” each time. The Potency entry in assay [7] and in assay [8] was “inactive” throughout.

For `COC1CC(=C(c2cccs2)c2cccs2)C[N+](C)(C)C1` (centres undefined), the Potency result in assay [1], in assay [2], in assay [3], in assay [4], in [5] and in assay [6] was “inactive” throughout. The Potency result in assay [7] and in assay [8] was “inactive” each time.

For the molecule `O=C1CC[C@@]2(O)[C@H]3Cc4ccc(O)c5c4[C@@]2(CCN3CC2CC2)[C@H]1O5`, the Potency result in [1], in [2], in assay [3], in assay [4], in [5] and in assay [6] was “inactive” throughout. Moreover, the Potency result in assay [7] and in assay [8] was “inactive” throughout.

For the molecule `O=CC=O`, the Potency entry in assay [1], in assay [2], in assay [3], in assay [4], in assay [5] and in [6] was “inactive” throughout. Further, the Potency result in assay [7] and in assay [8] was “inactive” throughout.

On to `N#CC(C#N)=Cc1ccc(O)c(O)c1`, for which the Potency entry in assay [1], in [2], in [3], in assay [4], in assay [5] and in assay [6] was “inactive” in each case. The Potency entry in [7] and in assay [8] was “inactive” throughout.

Consider `FC(Cl)(Cl)C(F)(Cl)Cl`, for which the Potency result in [1], in assay [2], in [3], in [4], in assay [5] and in [6] was “inactive” throughout. Further, the Potency result in [7] and in assay [8] was “inactive” each time.

In the case of `COc1cc(CC#N)cc(OC)c1OC`, the Potency entry in [1], in assay [2], in assay [3], in [4], in [5] and in assay [6] was “inactive” throughout. For the same molecule, the Potency entry in assay [7] and in assay [8] was “inactive” throughout.

`O=S(=O)(Cl)Cl`: the Potency result in [1], in [2], in assay [3], in [4], in assay [5] and in [6] was “inactive” each time. Besides, the Potency result in assay [7] and in [8] was “inactive” throughout.
